Assay results published in PubChem BioAssay AID1159580 (chemical genetic matrix, 2015).
Where “and” joins values, the source holds several entries; their conditions need not be identical. Equal entries are not always repeated. Among all 5,500 compounds or so, about 2,000 (36%) were called active. Inconclusive results (about 18%) are left out. Cut-off read from the data, not from the text of the source: active = normalized growth mostly below about 0.91 (no sharp cut-off); inconclusive = no clear call, values can overlap the other calls; inactive = mostly above about 0.92. This is one part of the list.

Test: chemical genetic growth profiling, strain panel (AID 1159580);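 note: tested at 20 µM; growth read once vehicle control cultures reached saturation at 30 °C; 1 = growth at the plate median or of vehicle wells; lower values mean less growth of the strain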
Conditions: growth OD

Measured: normalized growth

NC(N)=Nc1nc(CSCCC(N)=NS(N)(=O)=O)cs1
inactive: S. cerevisiae deletion strains, locus YKL009W, strain mrt4, hits give low values 1.04 | S. cerevisiae deletion strains, locus YKL068W, hits give low values 1.01 | S. cerevisiae deletion strains, locus YKL085W, strain MDH1 (second series), hits give low values 0.987 | S. cerevisiae deletion strains, locus YKL085W, strain MDH1, hits give low values 0.987 | S. cerevisiae deletion strains, locus YKL160W, strain elf1, hits give low values 0.974 | S. cerevisiae deletion strains, locus YKL190W, strain CNB1, hits give low values 1 | S. cerevisiae deletion strains, locus YKR001C, strain vps1, hits give low values 1.01 | S. cerevisiae deletion strains, locus YKR026C, strain gcn3, hits give low values 0.981 | S. cerevisiae deletion strains, locus YKR091W, strain srl3, hits give low values 0.97 | S. cerevisiae deletion strains, locus YLL001W, strain dnm1, hits give low values 0.933 | S. cerevisiae deletion strains, locus YLL026W, hits give low values 0.992 | S. cerevisiae deletion strains, locus YLL041C, strain sdh2, hits give low values 0.995 | S. cerevisiae deletion strains, locus YLR027C, strain aat2, hits give low values 0.987 | S. cerevisiae deletion strains, locus YLR039C, strain RIC1, hits give low values 0.979 | S. cerevisiae deletion strains, locus YLR058C, strain SHM2, hits give low values 1.02 | S. cerevisiae deletion strains, locus YLR102C, strain apc9, hits give low values 1.01 | S. cerevisiae deletion strains, locus YLR113W, strain HOG1, hits give low values 0.97 | S. cerevisiae deletion strains, locus YLR221C, strain rsa3, hits give low values 0.99 | S. cerevisiae deletion strains, locus YLR258W, strain gsy2, hits give low values 0.998 | S. cerevisiae deletion strains, locus YLR262C, strain YPT6 (second series), hits give low values 0.961 | S. cerevisiae deletion strains, locus YLR262C, strain YPT6, hits give low values 0.979 | S. cerevisiae deletion strains, locus YLR268W, strain sec22, hits give low values 1.05 | S. cerevisiae deletion strains, locus YLR320W, strain mms22, hits give low values 1.01 | S. cerevisiae deletion strains, locus YLR330W, strain CHS5, hits give low values 0.996 | S. cerevisiae deletion strains, locus YLR342W, strain FKS1 (second series), hits give low values 1.02 | S. cerevisiae deletion strains, locus YLR342W, strain FKS1, hits give low values 0.983 | S. cerevisiae deletion strains, locus YLR357W, strain rsc2, hits give low values 1.04 | S. cerevisiae deletion strains, locus YLR370C, strain arc18, hits give low values 0.972 | S. cerevisiae deletion strains, locus YLR371W, strain rom2, hits give low values 1.01 | S. cerevisiae deletion strains, locus YLR384C, strain iki3, hits give low values 0.963 | S. cerevisiae deletion strains, locus YLR418C, strain cdc73, hits give low values 0.999 | S. cerevisiae deletion strains, locus YML016C, strain PPZ1, hits give low values 0.997 | S. cerevisiae deletion strains, locus YML032C, strain rad52, hits give low values 1.02 | S. cerevisiae deletion strains, locus YML120C, strain ndi1, hits give low values 0.977 | S. cerevisiae deletion strains, locus YML124C, strain tub3, hits give low values 1 | S. cerevisiae deletion strains, locus YMR058W, strain fet3, hits give low values 0.991 | S. cerevisiae deletion strains, locus YMR078C, strain ctf18, hits give low values 1.02 | S. cerevisiae deletion strains, locus YMR125W, strain sto1, hits give low values 0.956 | S. cerevisiae deletion strains, locus YMR129W, hits give low values 0.99 | S. cerevisiae deletion strains, locus YMR205C, strain PFK2, hits give low values 0.988 | S. cerevisiae deletion strains, locus YMR223W, strain ubp8, hits give low values 1.01 | S. cerevisiae deletion strains, locus YMR231W, strain pep5, hits give low values 0.971 | S. cerevisiae deletion strains, locus YMR263W, strain SAP30, hits give low values 1.01 | S. cerevisiae deletion strains, locus YMR307W, strain GAS1, hits give low values 0.95 | S. cerevisiae deletion strains, locus YNL067W, strain RPL9B, hits give low values 1.01 | S. cerevisiae deletion strains, locus YNL071W, strain lat1, hits give low values 0.996 | S. cerevisiae deletion strains, locus YNL128W, strain TEP1, hits give low values 1.01 | S. cerevisiae deletion strains, locus YNL153C, strain GIM3, hits give low values 1.01 | S. cerevisiae deletion strains, locus YNL175C, strain NOP13, hits give low values 1.01 | S. cerevisiae deletion strains, locus YNL183C, strain NPR1, hits give low values 0.931 | S. cerevisiae deletion strains, locus YNL197C, strain WHI3, hits give low values 1.01 | S. cerevisiae deletion strains, locus YNL209W, strain ssb2, hits give low values 0.993 | S. cerevisiae deletion strains, locus YNL224C, strain SQS1, hits give low values 0.986 | S. cerevisiae deletion strains, locus YNL233W, strain BNI4, hits give low values 1.01 | S. cerevisiae deletion strains, locus YNL248C, strain rpa49, hits give low values 0.994 | S. cerevisiae deletion strains, locus YNL250W, strain rad50, hits give low values 1 | S. cerevisiae deletion strains, locus YNL271C, strain bni1, hits give low values 1.01 | S. cerevisiae deletion strains, locus YNL298W, strain CLA4, hits give low values 1.02 | S. cerevisiae deletion strains, locus YNL307C, strain MCK1, hits give low values 1.01 | S. cerevisiae deletion strains, locus YNL322C, strain KRE1 (second series), hits give low values 0.963 | S. cerevisiae deletion strains, locus YNL322C, strain KRE1, hits give low values 1 and 1.01 | S. cerevisiae deletion strains, locus YNR049C, strain mso1, hits give low values 0.972 | S. cerevisiae deletion strains, locus YNR052C, strain pop2, hits give low values 1.02 | S. cerevisiae deletion strains, locus YOL006C, strain TOP1, hits give low values 1.06 | S. cerevisiae deletion strains, locus YOL012C, strain htz1 0.851 | S. cerevisiae deletion strains, locus YOL147C, strain pex11, hits give low values 1.01 | S. cerevisiae deletion strains, locus YOR001W, strain rrp6, hits give low values 0.972 | S. cerevisiae deletion strains, locus YOR061W, strain CKA2, hits give low values 1 | S. cerevisiae deletion strains, locus YOR069W, strain VPS5, hits give low values 1.01 | S. cerevisiae deletion strains, locus YOR070C, strain gyp1, hits give low values 0.982 | S. cerevisiae deletion strains, locus YOR080W, strain dia2, hits give low values 0.97 | S. cerevisiae deletion strains, locus YOR083W, strain WHI5 (second series), hits give low values 0.992 | S. cerevisiae deletion strains, locus YOR083W, strain WHI5, hits give low values 0.965 | S. cerevisiae deletion strains, locus YOR106W, strain vam3, hits give low values 0.96 | S. cerevisiae deletion strains, locus YOR136W, strain idh2, hits give low values 1 | S. cerevisiae deletion strains, locus YOR144C, strain elg1, hits give low values 1.01 | S. cerevisiae deletion strains, locus YOR184W, strain ser1, hits give low values 1 | S. cerevisiae deletion strains, locus YOR231W, strain MKK1, hits give low values 0.959 | S. cerevisiae deletion strains, locus YOR265W, strain rbl2, hits give low values 0.986 | S. cerevisiae deletion strains, locus YOR270C, strain vph1, hits give low values 0.966 | S. cerevisiae deletion strains, locus YOR290C, strain snf2, hits give low values 1 | S. cerevisiae deletion strains, locus YOR316C, strain cot1, hits give low values 1 | S. cerevisiae deletion strains, locus YPL051W, strain arl3, hits give low values 0.99 | S. cerevisiae deletion strains, locus YPL055C, strain LGE1, hits give low values 0.97 | S. cerevisiae deletion strains, locus YPL078C, strain atp4, hits give low values 0.968 | S. cerevisiae deletion strains, locus YPL106C, strain sse1, hits give low values 0.999 | S. cerevisiae deletion strains, locus YPL240C, strain hsp82, hits give low values 1 | S. cerevisiae deletion strains, locus YPL241C, strain CIN2, hits give low values 0.997 and 1.01 | S. cerevisiae deletion strains, locus YPL256C, strain CLN2, hits give low values 0.961 | S. cerevisiae deletion strains, locus YPR119W, strain clb2, hits give low values 1 | S. cerevisiae deletion strains, locus YPR141C, strain kar3, hits give low values 1 | S. cerevisiae deletion strains, locus YPR163C, strain tif3, hits give low values 1.02 | S. cerevisiae deletion strains, locus YPR167C, strain met16, hits give low values 1.01 | S. cerevisiae deletion strains, strain wtn01, hits give low values 1.02 | S. cerevisiae strains, strain wild type, hits give low values 1
